These results are taken from PubChem BioAssay AID652054 (National Center for Advancing Translational Sciences (NCATS), 2013).

Structures are written as SMILES. Hit rate of the full screen: of about 360,000 compounds, about 9,100 (2.5%) were called active. Roughly 4% stayed inconclusive and do not appear here. This is one part of a sample in which actives are shown more often than they occur. A number with no mark means an inactive call. Rule as the data show it: active = max response below about -50%; inconclusive = no clear call, values can overlap the other calls; inactive = above that.
% is scaled to controls: 0 for no effect and ±100 for the full control effect.

D(3) dopamine receptor (Homo sapiens), sequence (P35462 whole entry, looked up): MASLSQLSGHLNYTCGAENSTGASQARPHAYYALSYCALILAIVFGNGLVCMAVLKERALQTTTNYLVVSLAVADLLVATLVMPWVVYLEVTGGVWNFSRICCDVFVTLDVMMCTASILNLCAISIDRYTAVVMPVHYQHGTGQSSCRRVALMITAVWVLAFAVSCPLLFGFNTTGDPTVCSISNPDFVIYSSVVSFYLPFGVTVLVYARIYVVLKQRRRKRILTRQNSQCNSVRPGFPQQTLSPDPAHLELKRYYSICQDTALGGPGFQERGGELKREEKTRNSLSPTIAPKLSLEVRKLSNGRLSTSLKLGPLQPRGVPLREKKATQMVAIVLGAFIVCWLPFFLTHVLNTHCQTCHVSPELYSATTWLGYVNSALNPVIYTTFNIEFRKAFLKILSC

This experiment concerns the target D(3) dopamine receptor (Homo sapiens) (UniProt P35462). Kind of experiment: qHTS of D3 Dopamine Receptor Antagonist: qHTS. The note with it: D3R cells, DiscoveRx beta-arrestin luminescence, antagonist mode; stronger effect = lower value. The text has this:
D3 DARs represent a very important target for the treatment of several neuropsychiatric disorders. Indeed, one of the most promising therapeutic applications for the D3 DAR is in the area of addiction and related disorders. […] These findings have been observed with a number of addictive substances including cocaine, amphetamine, nicotine, and alcohol. […] Antagonism of the D3 DAR may also be therapeutic in the treatment of schizophrenia or psychosis. […] Since the D3 DAR is expressed in areas of the CNS associated with the control of mood and emotion, it has been hypothesized that selective antagonism of the D3 DAR may be effective in treating psychosis without inducing the motor side effects typically seen with D2 DAR antagonists.
This part of the project aims to discover novel antagonist.
NIH Chemical Genomics Center [NCGC]
NIH Molecular Libraries Probe Centers Network [MLPCN]
Assay Submitter (PI): David Sibley, NINDS
Freshly passaged cells are plated in 1536 well white, solid bottom plates at a density of 1500 cells/well in 3microl of complete media. After an overnight incubation at 37 degrees C in 5% CO2, cells are loaded with 23nl of test compound from the compound library (as well as dopamine controls) using a 1536 pintool and incubated at 37 degrees C for 90 minutes. Two microliters of DiscoveRx reagent is then added to all cells, and they are incubated for an additional 30 - 60 minutes at room temperature. Following incubation, luminescence is measured on a ViewLux CCD-based luminometer reader using a 20 sec exposure time.
Take `COc1ccc2c(c1)CCCO[C@]21O[C@H](CCO)C[C@H](O)[C@H]1O`: the max response, negative = inhibition was -5.1%.

Regarding `CC1CCN(c2ccc([N+](=O)[O-])c(SCCO)c2)CC1`, the max response, negative = inhibition is -51.8% (active). For `Cc1cccc(NC(=O)CCN2CC(C)CC(C)C2)c1` (stereo not drawn) the value was -1.96%. The value for `O=C(c1cccc(Cl)c1)N1CCN(Cc2ccccc2)CC1` was 7.13%; that for `Cc1ccc(Cc2c(-c3ccccc3)nc3ccc(Cl)cn23)cc1` was 5.55%; that for `COc1ccc(OC)c(NC(=O)C2(C)CCN2C(=O)Cc2ccccc2)c1` (stereo not drawn) was 19.2%. The value for `Cc1cccc(-c2cnc(C(O)c3ccc4ccccc4c3)[nH]2)c1` (stereo not drawn) was -81.3% (active); that for `COc1ccc(CN2CCN(Cc3ccc(OC)c(OC)c3OC)CC2)cc1` was -14%. Turning to `Cc1ccccc1NC(=O)Cc1nc(COC(=O)C(C)(C)Oc2ccc(Cl)cc2)cs1`, the max response, negative = inhibition was 24.6%. For `Cc1cccc(C)c1Cn1c(C)c(C(=O)NCc2cccc(Cl)c2)sc1=O` the value was -105% (active); for `Cc1ccc(Sc2ccc(NC(=O)c3ccc(F)cc3)cc2C#N)cc1`, 0%; for `CC1(C)OC(=O)C2=C(C[C@@H](C3CCCC3)O[C@@H]2c2ccc(Cl)cc2)O1`, 0.96%. For `Cc1nnc(NC(=O)c2ccc3nccnc3c2)s1` the value was -10.2%. For `Cc1cc2oc(=O)cc(CN(C)Cc3ccccc3)c2cc1Cl` the value was 9.91%; for `CCOC(=O)c1cc2cc(OC)ccc2n1C1CCN(C)CC1`, -92.9% (active); for `CCOC(=O)C1=CC[C@@H](c2ccncc2)N(S(=O)(=O)c2ccc(C)cc2)C1`, -4.07%. Consider `O=C(/C=C/[C@H]1O[C@@H](n2cnc3c(NC(=O)c4ccccc4)ncnc32)[C@H](O)[C@@H]1O)NCc1ccccc1`, for which the max response, negative = inhibition is 0%. Consider `OC[C@@H]1CN(Cc2ccc(Cl)cc2)C[C@H](n2cnc3c(NCc4ccncc4)ncnc32)O1`, for which the max response, negative = inhibition is 17.2%.

Regarding `O=C(C1CC(=O)N(C2CCCC2)C1)N1CCN(c2cccc(C(F)(F)F)c2)CC1` (stereo not drawn), the max response, negative = inhibition was -17.8%. As to `CC1(C(=O)NCc2ccccc2)CSCC(=O)N1CCCn1ccnc1` (stereo not drawn), the max response, negative = inhibition is 11.4%. Consider `Cc1cccc(C)c1NC(=O)CCCSc1nnc(-c2ccco2)n1-c1ccccc1`, for which the max response, negative = inhibition is -8.78%.

Regarding `CSc1ccc(CNC(=O)C2(C)CCCN2C)cc1` (stereo not drawn), the max response, negative = inhibition is 0%. For `CCOC(=O)N1CCN(C(=O)C2CCN(Cc3ccc(OC)cc3OC)CC2)CC1` the value was 0.368%; for `CCOC(=O)[C@]12CCCC=C1N(CCC1=CCCCC1)C(=O)[C@H](CC(=O)N1CCSCC1)C2`, 21.2%; for `O=C(NCC(O)c1nc2ccccc2[nH]1)c1ccc(Br)cc1` (stereo not drawn), -3.7%. The value for `CC(C(=O)O)n1cnc2sc3c(c2c1=O)CCCC3` (stereo not drawn) was 20%; that for `O=S1(=O)CC(N2CCN(CCO)CC2)CN1Cc1cn(Cc2ccc(Cl)cc2)nn1` (stereo not drawn) was -11.2%; that for `CCOC(=O)c1cnn2c(SC)ncnc12` was -12.7%. For `CC1(Cc2ccccc2C#N)C(=O)Nc2ccc(-c3ccc4[nH]ccc4c3)cc21` (stereo not drawn) the value was -15.9%; for `O=C(CC1NCCc2ccccc21)Nc1cccc(Cl)c1` (stereo not drawn), -95.5% (active); for `CCCCCCN1C[C@@H](O)[C@H](n2cc(COC(=O)c3ccccc3)nn2)C[C@@H]1c1ccc(Cl)cc1`, 3.45%. As to `OC(c1ccc(Cl)c(F)c1)c1ncc(-c2ccccc2Cl)[nH]1` (stereo not drawn), the max response, negative = inhibition was -18%. In the case of `Cc1ccc2nc(-c3ccccc3)c(CC3CCCCC3)n2c1`, the max response, negative = inhibition was -9.93%. The value for `CCc1ccccc1N1C(=O)C2C3CC(=O)C(c4ccccc43)C2C1=O` (stereo not drawn) was -6.94%; that for `CCNC(=S)NNC(=O)C1CCN(Cc2ccccc2)CC1` was -27.2%. The value for `O=C(/C=C\c1ccc2c(c1)OCO2)NC1(C(=O)Nc2ccc3c(c2)OCCO3)CCCCC1` was -59.6% (active); that for `Cc1ccc([C@@H]2CC(=O)[C@@H]3CN(S(=O)(=O)c4ccc(C)cc4)[C@H](c4ccccc4F)C[C@@H]3N2S(=O)(=O)c2ccc(Cl)cc2)cc1` was 4.51%.

In the case of `CC(C)(O)C#Cc1ccc(CNC[C@H]2O[C@@H](n3cnc4c(=O)[nH]c(N)nc43)[C@H](O)[C@@H]2O)s1`, the max response, negative = inhibition is 14.7%.

`C=CCn1c2c(c3ccccc31)CCC2`: the max response, negative = inhibition was -10.5%. As for `CC(C)C[C@H]1CNC(=O)C(=O)N1C[C@H]1CCCN1C[C@H](Cc1ccc(O)cc1)N1C[C@H](CC(C)C)N(CC2CCCCCC2)C(=O)C1=O`, the max response, negative = inhibition was 30.9%.

Turning to `CCN(CC)CCNC(=O)c1ccc(NS(=O)(=O)c2ccc3c(c2)OCCO3)cc1`, the max response, negative = inhibition is 2.66%. For `CCCCCc1c(Cc2ccccc2)ncn1CCc1ccccc1OC` the value was -13.9%; for `CC1Cc2ccccc2N1S(=O)(=O)c1cccc(C(=O)NCC(c2ccco2)N2CCCC2)c1` (stereo not drawn), -17.2%; for `CCOc1ccc(C(=O)Nc2nccs2)cc1[N+](=O)[O-]`, 2.71%. Take `CCOC1=C2[C@H]([C@H]3C(=O)N(c4ccccc4)C(=O)[C@H]3C1)[C@@H](c1ccccc1)N(S(=O)(=O)c1ccc(C)cc1)[C@H]2c1ccccc1`: the max response, negative = inhibition is 0.0406%. For `NC(=O)NC(CC(=O)NNC(=O)c1ccccn1)c1ccc(Cl)cc1` (stereo not drawn) the value was -12.6%; for `Fc1ccccc1CCNc1nnnn1-c1ccccc1`, -77.8% (active). The value for `COc1ccc([C@H]2CC(=O)C=C(c3ccc(CO)cc3)C2)cc1` was 3.98%. For `O=C(CN1CCN(Cc2ccccc2)CC1)Nc1ccc(F)c(F)c1` the value was -16.4%; for `OC[C@@H]1CN(Cc2ccncc2)C[C@H](n2cnc3c(N4CCN(c5ccccc5)CC4)ncnc32)O1`, 3.87%; for `Clc1ccc(-n2nnnc2-c2cnc(-c3ccccn3)nc2-c2cccs2)cc1`, -60.1% (active).

Regarding `C[C@@H]1CN([C@H](C)CO)S(=O)(=O)c2ccc(C#C[C@@H](C)O)cc2O[C@@H]1CN(C)Cc1ccc(-c2ccccc2)cc1`, the max response, negative = inhibition is 4.33%. The value for `COC(=O)[C@@]12C[C@@H](CC(=O)N3CCCCC3)C(=O)N(Cc3ccc4c(c3)OCO4)C1=CCC(C)(C)C2` was -15.1%; that for `COc1ccc(N2c3ccccc3CN(Cc3ccccc3)[C@@H](C)[C@H]2Cc2ccc(-c3ccccc3)cc2)cc1` was 9.42%.

On to `CCc1nc2c(OCc3ccc(Cl)cc3Cl)cccn2c1N(C)C(=O)C(C)C`, for which the max response, negative = inhibition was -27.6%. For `CS(=O)(=O)c1cccc(-c2ccc3nncn3c2)c1` the value was -15.7%; for `NC(Cc1ccccc1)c1csc(Nc2cc(Oc3ccccc3)ncn2)n1` (stereo not drawn), 9.45%. Regarding `O=C(COC(=O)c1cccc(Cl)c1Cl)NC1CCCCCC1`, the max response, negative = inhibition was -13.8%.

For `O=C(NCc1ccc(F)cc1)c1cc(C2CCCCN2C(=O)c2ccccn2)on1` (stereo not drawn), the max response, negative = inhibition was -10.1%. The value for `COc1cc2c(cc1OC)C(Nc1ccc(S(N)(=O)=O)cc1)=NC(C)(C)C2` was 3.38%. The value for `COc1ccc2c(-c3ccccc3)cc(SCC(=O)N(C)C3CCS(=O)(=O)C3)nc2c1` (stereo not drawn) was 0.687%. The value for `N=C(N)SCc1cccc2ccccc12` was -51.3% (active).

As for `OC(COc1ccccc1)CN1CCN(c2cccc(Cl)c2)CC1` (stereo not drawn), the max response, negative = inhibition was -51.8% (active). The value for `Cn1c(NCc2cccnc2)nc2cc(-c3ccc(F)cc3)sc2c1=O` was 0%. The value for `CCCc1nc2ccccc2n1C(C)C(=O)NC(C)(C)C` (stereo not drawn) was -12.7%.

For `CCNC(=O)C1(C)CCN(C(=O)c2ccccc2)C1` (stereo not drawn), the max response, negative = inhibition is 0%. The value for `COCCSc1nnc(NC(=O)CCS(=O)(=O)Cc2ccccc2)s1` was 0.795%; that for `COC(=O)C(Cc1c[nH]c2ccccc12)NC(=O)CCNC(=O)c1ccco1` (stereo not drawn) was 40%; that for `CC1Cc2[nH][nH]c(=O)c2C(C2CCCC2)O1` (stereo not drawn) was 0%. In the case of `Cc1ccc(Cc2cnc(NC(=O)/C(C#N)=C/c3ccc(-c4cccc([N+](=O)[O-])c4)o3)s2)cc1`, the max response, negative = inhibition is -59.9% (active). For `CCCCCNC(=O)C(c1ccc(OC)cc1)n1c(=O)c(-c2ccccc2)nc2ccccc21` (stereo not drawn) the value was 3.45%; for `S=C(NCCCc1ccccc1)Nc1ccc(Br)cc1`, 11.9%; for `CCOC(=O)c1ccn(S(=O)(=O)c2ccc(C)cc2)c1-c1ccccc1`, -20.6%. The value for `CC1Cc2[nH][nH]c(=O)c2C(C2CC2)O1` (stereo not drawn) was 2.81%; that for `CN(c1ccc(C(=O)NCc2ccccn2)cc1)S(C)(=O)=O` was -116% (active). The value for `CC(C)OC(=O)CC(=O)CC(O)c1cccc([N+](=O)[O-])c1` (stereo not drawn) was -17.6%; that for `N#Cc1ccc(CN2CCN(CC(=O)Nc3ccccc3C(=O)NC3CC3)CC2)cc1` was 1.04%; that for `CCc1nc2c(OCCOc3ccccc3)cccn2c1N(C)C(=O)c1ccc(OC)cc1` was -76.4% (active). With `O=C(Nc1ccccc1)N1CCC(C(=O)N2CCN(Cc3ccccc3)CC2)CC1`, the max response, negative = inhibition is 0%. As to `O=C(NCCCN1CCN(c2ccccc2F)CC1)C1CCC(=O)N1C1CCCCC1` (stereo not drawn), the max response, negative = inhibition is -78% (active).

As to `CC(C)(C)NC(=O)C(CCc1ccccc1)n1c(=O)c(-c2ccccc2)nc2ccccc21` (stereo not drawn), the max response, negative = inhibition is -66.1% (active). Turning to `Cc1c(Cl)cccc1NC(=O)NCCCN1CCCC1=O`, the max response, negative = inhibition was -2.4%. For `CCCCC[C@@H]1C=C(C(=O)OCC)[C@H](c2ccccc2)N1S(=O)(=O)c1ccc(C)cc1` the value was 0%. The value for `COc1cc(CNc2ncnc3c2ncn3[C@H]2CN(Cc3cccs3)C[C@@H](CO)O2)cc(OC)c1OC` was 13%; that for `Cc1ccc([N+](=O)[O-])cc1S(=O)(=O)N1CCCN(C)CC1` was -7.78%. The value for `O=C(CO/N=C/c1ccccc1O)NNC(=O)c1ccccc1Cl` was -53.5% (active); that for `Cc1ccc(NC(=S)N(CCN2CCCCC2)Cc2ccco2)cc1C` was -70.4% (active); that for `COc1ccc(NC(=O)C2CCC(CNC(=O)[C@@H]3Cc4ccccc4CN3)CC2)cc1` (stereo partly drawn) was -8.86%.
